Sampled rows, rich in hits. Any-hit rate of the full collection: about 10%.
BAZ2B block – blocks human BAZ2B; Q9UIF8; AlphaScreen BAZ2B-H3K14Ac peptide displacement; Potency, µM (doses to about 114 µM), inactives show at the highest dose activity change, negative = inhibition, most hits filed as inhibitors; hit rate 4.4% among 360,000; AID 504333; further: potency means the concentration at half of the fitted maximal effect; on the % scale 0 is the no-effect control and ±100 the full control effect; nearly all actives have a fitted effect of over 60% in size
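BAZ2B 50 nM plus b-H3(5-23)K14Ac 50 nM, PBS pH 7.4/0.01% Tween-20, 30 min RT; compound added (max 110 uM), 30 min RT; streptavidin donor/Ni-chelate acceptor beads 10 ug/mL final, 20 min dark; AlphaScreen read.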
JMJD2A Tudor inh – blocks the human JMJD2A Tudor domain | AlphaScreen JMJD2A-Tudor / H3K4me3 peptide binding | O75164 | AID 504339 | hit rate 4.4% among 390,000 | Potency, µM (top dose mostly 114 µM), for the others: at the highest dose activity change, negative = inhibition, hits mostly inhibitors; further: potency means the concentration at half of the fitted maximal effect; on the % scale 0 is the no-effect control and ±100 the full control effect; nearly all actives have a fitted effect of over 50% in size
Target sequence (O75164 whole entry, looked up, the tested form may be a part): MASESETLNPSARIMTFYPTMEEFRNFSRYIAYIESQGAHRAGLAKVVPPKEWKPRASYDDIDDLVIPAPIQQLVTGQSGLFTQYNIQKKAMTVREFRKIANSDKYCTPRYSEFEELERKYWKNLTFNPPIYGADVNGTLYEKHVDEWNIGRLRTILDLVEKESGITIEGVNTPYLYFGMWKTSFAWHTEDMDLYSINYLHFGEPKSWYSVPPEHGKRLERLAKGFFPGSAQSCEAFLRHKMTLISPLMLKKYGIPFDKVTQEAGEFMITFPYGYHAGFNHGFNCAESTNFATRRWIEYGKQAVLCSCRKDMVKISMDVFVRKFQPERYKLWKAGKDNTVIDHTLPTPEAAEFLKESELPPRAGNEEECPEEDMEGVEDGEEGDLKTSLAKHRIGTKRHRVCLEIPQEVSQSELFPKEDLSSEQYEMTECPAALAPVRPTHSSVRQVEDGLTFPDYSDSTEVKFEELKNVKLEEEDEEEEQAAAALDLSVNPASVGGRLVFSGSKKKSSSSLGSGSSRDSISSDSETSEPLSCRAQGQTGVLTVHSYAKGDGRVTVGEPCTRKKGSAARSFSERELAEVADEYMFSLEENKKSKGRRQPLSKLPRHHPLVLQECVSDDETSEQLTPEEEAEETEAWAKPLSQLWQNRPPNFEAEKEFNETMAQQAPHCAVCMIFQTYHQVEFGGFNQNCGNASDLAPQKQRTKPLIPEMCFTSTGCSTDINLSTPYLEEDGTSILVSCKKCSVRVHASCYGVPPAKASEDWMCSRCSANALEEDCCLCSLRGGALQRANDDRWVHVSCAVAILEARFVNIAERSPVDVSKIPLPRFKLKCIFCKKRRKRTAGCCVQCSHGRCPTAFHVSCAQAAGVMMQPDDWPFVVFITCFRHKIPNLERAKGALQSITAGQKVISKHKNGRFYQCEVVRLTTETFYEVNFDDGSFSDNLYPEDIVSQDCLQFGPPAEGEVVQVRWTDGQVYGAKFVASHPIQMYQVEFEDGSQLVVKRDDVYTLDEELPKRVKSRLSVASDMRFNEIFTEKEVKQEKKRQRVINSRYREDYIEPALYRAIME
HP1b binding inh – inhibitors of HP1-beta chromodomain binding to methylated histone tails. Potency, µM (titrated, usually from 114 µM), for the others: at the top dose activity change, negative = inhibition, hits mostly inhibitors. AID 540317. AlphaScreen HP1-beta / biotin-H3K9me3 peptide binding. hit rate 0.56% among 390,000; further: potency means the concentration at half of the fitted maximal effect; nearly all actives have a fitted effect of over 70% in size
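Compound inhibition of the preformed complex between 50 nM HP1-beta and 50 nM biotinylated H3K9me3 peptide was read by AlphaScreen. Buffer was PBS pH 7.4 with 0.01% Tween-20. Incubations ran 30 min at room temperature, with 10 ug/mL donor/acceptor beads.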
Six1-Eya2 inh – blocks human Six1 binding to Eya2; hit rate 0.56% among 360,000; AID 651725; AlphaScreen GST-Six1/His-Eya2 binding, biochemical; hits give low values; activity change, % (no concentration beside the values); in the data active means activity change below about -65%; inconclusive means mostly about -30% to -63%; further: on the % scale 0 is the no-effect control and ±100 the full control effect
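Compounds are tested against tagged Six1 and Eya2 proteins bridged by glutathione donor and nickel acceptor beads; after a one-hour incubation at 37 °C without light, AlphaScreen emission is recorded.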
CtBP-E1A inh – blocks the CtBP interaction with E1A. AlphaScreen GST-E1A/His-CtBP binding, 1536-well; hits give low values. activity change, % (no concentration beside the values). hit rate 0.49% among 340,000; in the data active means activity change below about -65%; inconclusive means mostly about -30% to -63%; further: on the % scale 0 is the no-effect control and ±100 the full control effect
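GST-E1A and His-tagged CtBP (125 nM each as 5X stock) were preincubated with pin-transferred compound for 2 h at 37 °C in the dark, then glutathione donor and nickel acceptor beads were added for 1 h before AlphaScreen reading.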
G9a inh – blocks human histone lysine methyltransferase G9a; hit rate 8.8% among 350,000; Potency, µM (titrated, usually from 102 µM), inactives show at the top dose activity, negative = inhibition, usual class: inhibitors; Q96KQ7; G9a H3K9 monomethylation, AlphaScreen, 2 h; further: potency means the concentration at half of the fitted maximal effect; on the % scale 0 is the no-effect control and ±100 the full control effect; nearly all actives have a fitted effect of over 75% in size
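AlphaScreen detection with an anti-monomethyl H3K9 antibody quantified product after a 2 h room-temperature reaction containing 500 nM biotinylated H3K9 peptide, 20 µM SAM and 20 nM enzyme, which had been preincubated 15 min with compound.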
Active calls of the source: *; ? = inconclusive; nt = no result given; [ ] = another dose, or the depositor's remark. Unless noted, the call rests on the fitted dose curve; in most records, active means well fitted inhibition curve with a large enough effect; inconclusive means small, poorly fitted or top-dose-only effect; inactive means no such curve, though single readings can be large or run the other way.

SMILES	BAZ2B block	JMJD2A Tudor inh	HP1b binding inh	Six1-Eya2 inh	CtBP-E1A inh	G9a inh
O=C1Nc2ccccc2C1=Nc1ccc(F)cc1	-3.9%	-23.9%	?	9.6	4.1	-9.1%
COc1ccc2nc(SCC(O)c3cccc(Br)c3)[nH]c2c1 (stereo not drawn)	-11.3%	?	-4.6%	nt	nt	?
O=C(NNc1cccc(Cl)n1)c1ccccc1CC[N+](=O)[O-]	2.1%	22.4µM*	-14.3%	3.0	7.5	-0.7%
Cc1c(C(=O)Nc2ccccc2)sc2nc(-c3cc4cc(Cl)ccc4oc3=O)[nH]c(=O)c12	-6.4%	-21.1%	17.6%	nt	nt	-6.0%[59 µM]
Fc1ccc(-c2csc(=S)[nH]2)cc1	50.1µM*	22.4µM*	-25.0%	-1.7	-13.6	?
CCN(CCCNc1ncnc2nc[nH]c12)c1cccc(C)c1	50.1µM*	39.8µM*	-19.2%	-16.3	-1.5	17.8µM*
CCNc1ncc2nc(-c3ccccc3)c(=O)n(C)c2n1	nt	nt	nt	nt	nt	5.2%[0.501 µM]
CC(=O)Nc1sc(N/N=C\c2ccco2)nc1-c1cccs1	?	?	14.1µM*	4.0	-5.8	5.62µM*
CC1(C)CC(=O)C2=C(C1)O[C@@]1(CCCCN3C(=O)c4ccccc4C3=O)Cc3cc(C#N)ccc3C2O1	-1.5%[22.9 µM]	nt	nt	nt	nt	nt
Cc1cc(Cl)ccc1NC(=O)CN1C(=O)COc2ccc(S(=O)(=O)Nc3ccccc3)cc21	-3.0%	-6.9%	35.7%	nt	nt	?
COc1ccccc1OCC(=O)Nc1ccc(C(=O)Nc2ccccc2C(=O)O)cc1	nt	nt	nt	?	1.8	nt
COCC(=O)N(Cc1ccco1)c1nnc(C2CCOC2)s1 (stereo not drawn)	12.6%	-0.6%	37.2%	2.3	3.1	79.4µM*
Cc1ccc(Nc2nc(CSc3nnc(-c4ccncc4)n3C)cs2)cc1	-17.8%	-28.5%	8.4%	4.1	5.2	39.8µM*
CCOC(=O)c1ccc(N/C=C\C(=O)c2cccc(OC)c2)cc1	-4.8%	-8.8%	27.7%	5.8	3.8	?
COCCN1C(=O)/C(=C2/C(=O)N(CC(=O)Nc3ccccc3Cl)c3ccccc32)SC1=S	-11.1%	-17.5%	-7.1%	-0.7	-11.6	-0.9%
CCOC(=O)CN1NC2(CCCCC2)NC1=S	-5.6%	17.8µM*	-19.8%	4.8	6.6	?
CCc1ccc(NC(=O)NCCc2c(C)nn(C)c2C)cc1	0.1%	2.6%	36.3%	nt	nt	23.6%[59 µM]
O=C(CSc1nc2c(c(=O)[nH]1)CCC2)Nc1ccccc1F	?	-32.8%	3.4%	nt	nt	-43.2%[59 µM]
Cn1c(N)c(C(=O)COC(=O)Cc2ccc(Br)cc2)c(=O)n(C)c1=O	nt	-4.1%	20.5%	12.7	-3.4	nt
O=[N+]([O-])c1ccc2c3n([n+]([O-])c2c1)CCN=C3c1ccc(Cl)cc1	50.1µM*	?	1.0%	-11.9	nt	-43.5%[2.33 µM]
COc1ccc(Cl)cc1NC(=O)CSc1nc2ccccc2nc1N1CCCCC1	5.0%	38.5%	98.0%	nt	nt	71.0%[59 µM]
O=c1[nH]c(CSc2nc3ccccc3s2)nc2cc(Cl)ccc12	-15.7%	nt	nt	nt	nt	28.2µM*
Cc1ccsc1C=Nc1ccc(O)cc1	39.8µM*	79.4µM*	?	?	?	12.6µM*
COC(=O)c1[nH]c2ccc(C)cc2c1NC(=O)C1=COCCO1	-4.6%	-3.6%	24.1%	5.8	-0.2	?
CCc1ccccc1-n1nnc(-c2nsc(NC(=O)c3ccc(C)c(C)c3)n2)c1C	0.5%	-5.5%	34.8%	nt	nt	7.0%[59 µM]
SMILES	BAZ2B block	JMJD2A Tudor inh	HP1b binding inh	Six1-Eya2 inh	CtBP-E1A inh	G9a inh
Cn1c2ccccc2c(=O)c2ccc(C#CC3(N)CCCCC3)cc21	2.5%	5.8%	76.9%	6.9	12.9	39.8µM*
Fc1ccc(Nc2ncnc3ccccc23)cc1	-33.4%	-6.1%	34.5%	9.3	7.2	56.2µM*
Cc1ccc(-c2ccc(CCC(=O)O)n2Cc2ccco2)cc1	?	?	-5.6%	-10.3	-4.4	50.1µM*
CCOC(=O)c1cc2c(N)c(C(=O)c3ccc(Br)cc3)sc2[nH]c1=O	-30.4%	-14.6%	28.1%	?	nt	50.1µM*
N#CC(C#N)=C(N)/C(C#N)=C/c1ccc2[nH]ccc2c1	nt	nt	nt	nt	nt	5.1%[59 µM]
c1ccc(-c2nnc(CN3CCN(c4ccccn4)CC3)o2)cc1	-2.7%	-19.2%	19.0%	nt	nt	6.1%[59 µM]
COCCNC(=O)CSc1ccccc1C(=O)NC1CCSc2ccccc21 (stereo not drawn)	-13.6%	-9.3%	-4.0%	-2.9	-20.4	35.5µM*
CC(=O)N1CCc2c(sc(NC(=O)Cc3ccccc3)c2C#N)C1	-2.1%	3.0%	43.0%	-1.1	5.1	-3.7%[59 µM]
Cc1ccc(C(=S)N2CCCCCC2)cc1	-18.3%	-23.1%	15.6%	-3.8	1.2	10µM*
COc1ccc(NC(=S)NNc2ccc(S(=O)(=O)Nc3ccccc3C(=O)O)cc2[N+](=O)[O-])cc1	7.08µM*	?	11.2µM*	?	?	nt
Cc1cc(C(F)(F)F)c(C#N)c(N2CCOCC2)n1	8.6%	28.2µM*	-7.5%	-3.5	6.8	11.7%
COC(=O)c1cc2oc(C)cc2n1CC(=O)Nc1ccc(OC)c(OC)c1	?	-20.4%	7.9%	nt	nt	-45.7%[59 µM]
Cc1cc(C)c(OCCCNCc2ccccc2)c(Br)c1	50.1µM*	25.1µM*	?	3.6	nt	12.6µM*
COc1c(Cl)cc(C(=O)NN)cc1Cl	3.9%	-4.5%	30.4%	1.9	-0.6	nt
Cc1ccc2nc(-c3cccc(NC(=O)c4cccc5ccccc45)c3)oc2c1	-13.2%	1.5%	26.2%	nt	nt	4.1%[59 µM]
COCCCNc1ncnc2c1cnn2-c1ccc(F)cc1	-2.0%	0.6%	10.2%	nt	nt	16.1%[59 µM]
Nc1nc(-c2cccs2)cs1	-37.9%	-24.4%	11.1%	-4.8	2.4	79.4µM*

High-throughput results as filed in PubChem.
